Vif-APOBEC3G blk – Vif-A3G binding inhibition. Potency, µM (titrated, usually from 46.1 µM), without a hit: at the top dose activity, negative = active, actives largely listed as inhibitors. Q9HC16. HeLa A3G-eYFP + Vif (tagged APOBEC3G with the HIV-1 protein that degrades it), YFP fluorescence, overnight. 410,000 tested, 0.076% active. AID 602310; further: on the % scale 0 is the no-effect control and ±100 the full control effect; nearly all actives have a fitted effect of over 60% in size
Target sequence (Q9HC16 whole entry, looked up): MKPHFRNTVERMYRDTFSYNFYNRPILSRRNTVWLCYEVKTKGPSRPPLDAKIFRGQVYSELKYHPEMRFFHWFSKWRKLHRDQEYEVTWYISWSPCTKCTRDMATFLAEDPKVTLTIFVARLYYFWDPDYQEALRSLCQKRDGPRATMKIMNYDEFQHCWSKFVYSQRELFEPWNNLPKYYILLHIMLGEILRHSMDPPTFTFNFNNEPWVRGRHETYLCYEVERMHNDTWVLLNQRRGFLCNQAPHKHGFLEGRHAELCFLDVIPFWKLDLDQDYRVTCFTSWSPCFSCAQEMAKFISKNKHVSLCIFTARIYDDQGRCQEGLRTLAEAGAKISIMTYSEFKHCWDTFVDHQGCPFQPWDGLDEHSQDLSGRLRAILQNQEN
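Read-out is eYFP fluorescence (Ex 488/Em 500-530) from Vif-expressing HeLa A3G-eYFP cells; more signal means A3G escaped Vif-mediated degradation. Cells plated overnight, compound pinned in, incubated overnight at 37 deg C.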
PINK1 modulator – changes PINK1 expression; PINK1 immunofluorescence, high-content cytometry, 24 h; Potency, µM (series often up to 76.6 µM), for inactives: at the top dose activation (PINK1 increase), hits mostly activators; 410,000 tested, 0.2% active; AID 624263; active means well fitted activation curve with a large enough effect; inconclusive means small, poorly fitted or top-dose-only effect; cell line not stated here; further: % of control where 0% means no effect; nearly all actives have a fitted effect of over 65% in size
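Decision-based qHTS: stable cells, 24 h exposure to five compound concentrations, CCCP as control. Fixed cells stained for PINK1 plus nuclear, mitochondrial and cell markers, cytometer read.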
Epigenetic derep – regulators of epigenetic silencing causing reporter derepression in mouse cells | Potency, µM (top dose mostly 53.9 µM), for the others: top-dose GFP activation, actives largely listed as activators | murine LDR cells, GFP reporter derepression, 30 h | 280,000 tested, 0.2% active; further: % of control where 0% means no effect; nearly all actives have a fitted effect of over 60% in size
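In this reporter-derepression format, murine cells bearing a silenced integrated CMV-GFP locus incubate with test compound (30 h, 37 C), then are washed and imaged; fluorescent objects of 20–120 um count as induced cells.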
Vif-APOBEC3F blk – inhibitors of Vif-A3F interaction; HeLa A3F-eYFP + Vif (tagged APOBEC3F with the HIV-1 protein that degrades it), YFP fluorescence increase; 390,000 tested, 0.2% active; Potency, µM (doses to about 46.1 µM), for the others: at the highest dose activity, negative = active; further: % of control where 0% means no effect; nearly all actives have a fitted effect of over 65% in size
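HeLa cells stably expressing Vif plus C-terminally eYFP-tagged A3F were seeded, incubated overnight at 37 deg C, dosed with compound, incubated overnight again at 37 deg C. Yellow fluorescence (Ex 488/Em 500-530) reported blocked Vif-mediated A3F-eYFP degradation.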
Numbers without * were called inactive; ? = inconclusive; nt = no result given; ! = not active in a repeat; [ ] = remark or other dose. In the library only some 0.51% were active in any assay of this set; here they are far more common. Unless noted, the call rests on the fitted dose curve; in most records, active means well fitted curve in the direction sought with a large enough effect; inconclusive means small, poorly fitted or top-dose-only effect, or another doubt; inactive means no such curve, though single readings can be large; an effect the other way counts as inactive or inconclusive. Potency means the concentration at half of the fitted maximal effect.

SMILES	Vif-APOBEC3G blk	PINK1 modulator	Epigenetic derep	Vif-APOBEC3F blk
CCc1ccc2c(c1)NC(=O)C2(C)Cc1ccc(F)cc1 (stereo not drawn)	-2.1%	3.8%	nt	nt
CSCC[C@H](NC(=O)[C@H](Cc1ccccc1)n1c(=O)[nH]c2ccccc2c1=O)C(=O)N1CCC[C@@H]1C(=O)O	10µM*	-0.5%	nt	-1.5%
O=C(Nc1ccccc1)c1sc(N2CCOCC2)nc1-c1ccccc1	-0.7%	-2.4%	2.0%	-0.2%
CCCCC[C@@H](C)N1C[C@@H](COCc2ccccc2)Oc2cc(N3CCC[C@H]3CO)ccc2S1(=O)=O	nt	11.2%	nt	nt
Cc1ccc(S(=O)(=O)/N=C2/NC(=O)/C(=C\c3cc(Br)cc(Br)c3O)S2)cc1	-10.3%	2.7%	nt	?
CC1CC(=O)C2=C(C1)OC(N)=C(C#N)C2c1coc2ccccc2c1=O (stereo not drawn)	-15.1%	0.7%	0.0%	11.2µM*
CCOc1cc(/C=C/C(=O)c2ccc(OC)c(CN3CCOCC3)c2)cc(Br)c1O	?	0.5%	nt	25.1µM*
O=C(NN=Cc1ccc(N2CCOCC2)s1)c1ccc([N+](=O)[O-])cc1	-0.9%	15.8µM*	nt	-6.1%
CC1(C)CC(=O)C2=C(C1)OC(N)=C(C#N)C2c1ccccc1 (stereo not drawn)	-5.3%	-1.1%[38.3 µM]	-2.9%	-0.5%
Cc1ccc(S(=O)(=O)N2C[C@H]3[C@H]4C(=O)N(Cc5ccccc5)C(=O)[C@H]4CC(=O)[C@H]3[C@@H]2c2cccc3ccccc23)cc1	1.8%	0.0%	nt	nt
O=c1[nH]c(CN2CCN(c3ccccc3)CC2)nc2scc(-c3ccccc3)c12	?	8.8%	?	22.4µM*
CC(=O)Nc1ccc(Br)c2ccccc12	-14.6%	-0.9%	3.5%	5.9%
COCCNC(=S)N/N=C/c1ccc(-c2ccc([N+](=O)[O-])cc2)o1	?	44.7µM*	?	?
c1cncc(-c2nc(NCc3cccs3)c3ccccc3n2)c1	-7.9%	0.1%	-5.5%	17.8µM*
C/C(=N\NC(=O)C(C)Oc1ccc([N+](=O)[O-])cc1)c1ccccn1 (stereo not drawn)	-4.5%	-5.6%[38.3 µM]	15.8µM*	-5.0%
Cc1ccc(-c2nc(SCC(=O)Nc3cc(S(=O)(=O)N4CCCCC4)ccc3Cl)n[nH]2)cc1	-4.8%	31.6µM*	-1.1%	6.4%
CCOc1ccccc1NC(=O)CNC(=O)c1nn(-c2ccc(OC)c(OC)c2)c(=O)c2ccccc12	2.4%	-0.7%	nt	2.0%
CCN1/C(=C/C=C/c2oc3ccc4ccccc4c3[n+]2CC)Oc2ccc3ccccc3c21	-101.3%	?	0.126µM*	-342.6%
COc1ccc(N2C(=O)C3CCCN3C2=S)cc1 (stereo not drawn)	5.4%	1.9%	nt	6.9%
O=C1N/C(=C/c2cccn2-c2ccccc2)C(=O)N1Cc1ccc(F)cc1	-0.7%	?	7.08µM*	-1.3%
N#CC1=C(N)C(C#N)(C#N)[C@H](c2c(F)cccc2F)[C@H]2CC3(CC=C12)OCCO3	12.6µM*	7.4%[38.3 µM]	?	22.4µM*
C=CCN=C1S/C(=C\c2ccc(Cl)cc2)C(=O)N1CC=C	-4.8%	6.0%	5.9%	-28.7%
O=C(Nc1nc2ccccc2[nH]1)c1cccc([N+](=O)[O-])c1	2.1%	10.8%	1.1%	9.0%
O=C(NCc1ccc(F)cc1)c1cccc(NC2=NC3CS(=O)(=O)CC3S2)c1 (stereo not drawn)	7.0%	-0.2%	nt	-4.7%
CCC1(c2ccccc2)NC(=O)N(CC(=O)Nc2cccc(S(=O)(=O)N3CCCC3)c2)C1=O (stereo not drawn)	-5.4%	1.0%	nt	-5.9%
SMILES	Vif-APOBEC3G blk	PINK1 modulator	Epigenetic derep	Vif-APOBEC3F blk
Cc1nc(SCc2nc3ccc(C(F)(F)F)cc3[nH]2)c2oc3ccccc3c2n1	?	15.8µM*	nt	-2.4%
O=C(NC1CC(=O)N(c2cccc(F)c2)C1)C1CCCCC1 (stereo not drawn)	-4.4%	0.6%	2.1%	-15.0%
Cc1cc(C)c2c(CC(=O)Nc3ccc(S(=O)(=O)Nc4nc(C)cc(C)n4)cc3)coc2c1	-0.9%	-0.8%	-1.9%	1.1%
COc1ccccc1CCC(=O)N1CCC(n2nccc2NC(=O)C2CCOC2)CC1 (stereo not drawn)	0.1%	-2.3%	nt	-9.8%
O=C(NNC(=O)c1cccs1)c1ccc(F)cc1	-2.0%	0.9%	nt	-3.7%
O=C(CSc1nnc2c(n1)[nH]c1ccccc12)NCc1ccco1	-4.4%	2.4%	4.3%	1.4%
CCOC(=O)C1=C(O)/C(=C/c2ccc(OCC(=O)O)c(OCC)c2)SC1=Nc1ccccc1	0.0%	0.8%	3.8%	16.1%
COc1ccc(N=Nc2ccc(O)c3ncccc23)cc1	-2.5%	5.7%	-1.2%	-22.5%
O=C1c2ccccc2C2=Nc3ccccc3SC(c3cccc(F)c3)C12 (stereo not drawn)	0.4%	39.8µM*	1.0%	-3.6%
CCOc1ccc2[nH]c3c(=O)n(CCc4ccc(OC)cc4)cnc3c2c1	1.6%	8.1%	25.1µM*	4.3%
CN(NS(=O)(=O)c1ccc(Br)cc1)c1nc(C(F)(F)F)nc2ccccc12	-0.8%	15.8µM*	-0.1%	0.0%
Cc1occc1-c1nnc(SCC(=O)Nc2nc(C(C)(C)C)cs2)o1	-3.7%	14.1µM*	1.5%	-2.1%
O=C(Cn1nnc(-c2ccccc2)n1)Nc1ccccc1N1CCOCC1	0.5%	nt	-9.5%	-0.2%
CC(NC(=O)/C(C#N)=C/c1ccc([N+](=O)[O-])o1)c1ccccc1 (stereo not drawn)	22.4µM*	3.0%	nt	11.2µM*
CC(C)Sc1nnc(CNC(=O)C23CC4CC(CC(C4)C2)C3)n1Cc1ccccc1	-0.3%	1.1%	-1.0%	-0.8%
CCN(CC)C(=O)Cn1c(=O)n(-c2ccccc2)c(=O)c2c3c(sc21)CCC3	-0.4%	-0.4%	-0.9%	11.2µM*!
COc1ccc2[nH]c3c(=S)nc[nH]c3c2c1	-5.8%	1.0%	-1.1%	-1.1%
COc1cc(NC(=O)COC(=O)c2n[nH]c3ccccc23)c(C)cc1[N+](=O)[O-]	-7.2%	44.7µM*	0.0%	-4.3%
CCc1ccc(Nc2nnc(-c3cc4cc(OC)ccc4oc3=O)s2)cc1	2.2%	1.8%	15.8µM*	0.3%
COc1ccc(/C=C/C(=O)c2ccc([N+](=O)[O-])o2)cc1OC	7.94µM*	8.5%	nt	?
c1cncc(-c2nc(N3CCCCCC3)c3ccccc3n2)c1	0.6%	-0.3%	-4.4%	3.5%
CCOC(=O)c1c(NC(=O)c2ccc(N3C(=O)C4C5C=CC(C5)C4C3=O)cc2)sc2c1CCCC2 (stereo not drawn)	0.2%	4.4%	-2.0%	12.0%
COc1ccc(NC(=O)CC2C(=O)N(C)C(=S)N2CCc2ccccc2F)cc1 (stereo not drawn)	-2.1%	15.8µM*	2.2%	-4.5%
Cc1ccc(O)c(NC(=O)c2cccc(S(=O)(=O)N3CCCCC3)c2)c1	-0.6%	-2.5%	1.1%	-9.5%
Cc1ccc2c(c1)c(=O)c(Br)c(C)n2Cc1ccccc1	-8.4%	6.0%	1.0%	-5.4%
c1csc(CNc2nc(-c3ccoc3)nc3ccccc23)c1	nt	0.3%	nt	nt
CCOC(=O)C1=C(O)c2ccccc2C(=O)/C1=C\c1ccc(CC)cc1	?	16.3%[38.3 µM]	?	22.4µM*
CCOC(=O)NC(=O)/C(C#N)=N\Nc1ccc(Cl)cc1	3.9%	-0.8%	-0.4%	-4.5%

Bioassay records from PubChem.
